The values below come from PubChem BioAssay (NCI).

The panel holds about 83,000 compounds, 20% with a hit somewhere; the sample as a whole holds those more often.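 Single-concentration screen, 48 h exposure, 96-well plates. Endpoint: percent growth. Below 10 = active.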 A number with no mark means an inactive call. Active and inactive are the calls of the source.

The test system of the first experiment is SR leukemia. As to the kind of experiment: NCI-60 one-dose screen, 48 h (100 = growth as untreated, 0 = no growth, -100 = all killed). The note with it: 10 µM unless noted.
On to `O=C(CCl)Oc1ccc([N+](=O)[O-])cc1`, for which the growth is 102%.

Take `Clc1cccc(Cl)c1CSc1nc2ccccc2n2cccc12`: the growth was 71.9%.

With `Cc1cccnc1NC1OC(=O)c2ccccc21` (stereo not given), the growth was 93.8%.

`COc1cc(OC)c(NC(=O)C(Sc2nc(C)cc(C)c2C#N)c2ccccc2)cc1Cl` (stereo not given): the growth was 98.4%.

Turning to `COc1ccc(/C=N/NC(=O)COCC(=O)N/N=C/c2ccc(OC)cc2)cc1`, the growth is 96.7%.

Turning to `Nc1ccccc1SC1CC(=O)N(c2ccc(Cl)c(Cl)c2)C1=O` (stereo not given), the growth was 91.1%.

As for `CC(C)c1ccccc1NC(=O)N1CCC(C(C)C)CC1`, the growth is 92.4%.

With `FC(F)(F)c1cc(NC2=NCCN=C(Nc3cc(C(F)(F)F)cc(C(F)(F)F)c3)SS2)cc(C(F)(F)F)c1`, the growth is 1.94% (active).

As for `CC(CCC#N)(CCC#N)C(=O)c1ccccc1`, the growth is 104%.

Consider `CCCCCCCCNC(=O)C(C)C`, for which the growth was 102%.

Regarding `CCCCCCCCCCCCCCCCCC(=O)NCCNC(=O)CCCCCCCCCCCCCCCCC`, the growth is 0.967% (active).

With `C=CCC(OC(C)=O)c1ccc(C(C)C)cc1` (stereo not given), the growth is 116%.

As to `CC(=O)c1cc(O)ccc1O`, the growth is 94.2%.

For `CCCNS(=O)(=O)c1ccc(Cl)cc1`, the growth is 98.9%.

As to `S=c1nc(-c2ccccn2)c(-c2ccccn2)n[nH]1`, the growth is 99.2%.

For `CCOc1ccc(C(=O)NCC(C)C)cc1`, the growth is 102%.

As for `O=C(O)c1cccc(-n2ncc(Cl)c(Cl)c2=O)c1`, the growth was 102%.

In the case of `Cn1/c(=N\N=C\c2ccccc2OCCO)sc2ccccc21`, the growth is 89%.

In the case of `Clc1ccc(-c2noc(/C=C\c3ccccc3)n2)cc1`, the growth is 97.8%.

For the compound `CC(=O)Nc1ncc(S(=O)(=O)c2ccc([N+](=O)[O-])cc2)s1`, the growth was 96.4%.

Take `CC(=O)NCNC(C)=O`: the growth is 85.3%.

`CCOC(=O)c1ccc(C(C)(C)C)cc1`: the growth is 95.7%.

`NC(=S)N/N=C/c1ccc(Cl)cc1`: the growth is 97.1%.

With `Cc1ccc(NC(=O)c2ccccc2Cl)cc1`, the growth is 92.3%.

Turning to `C=CCC(OC(C)=O)c1ccc(OC)c(OC)c1` (stereo not given), the growth is 35.3%.

As to `Oc1ccc(N=Cc2ccc(OCc3ccccc3)cc2)cc1`, the growth is 97.4%.

Turning to `COc1nc(Nc2cccc(C(F)(F)F)c2)nc(OC)n1`, the growth is 95%.

As to `C=C1SC(=Nc2c(C)cccc2C)N(c2nc(Cl)nc(Cl)n2)C12CCCCC2`, the growth was 81.4%.

On to `O=C(CCl)Nc1ccccc1SCc1cc(Cl)cc2c1OCOC2`, for which the growth is 31.9%.

In the case of `Cc1c(-c2ccc(C3CCCCC3)cc2)nc2ccc(F)cc2c1C(=O)O`, the growth is 7.53% (active).

As to `C[n+]1cc2cc3c(cc2c2ccccc21)OCO3`, the growth was 15.6%.

As for `CCCC(=O)CC(=O)c1ccccc1`, the growth is 107%.

As to `O=C(O)Cc1ccc(Cl)cc1`, the growth is 44.8%.

For `CC(C)(CC(=O)O)CC(=O)O`, the growth was 99.3%.

`CCOC(=O)C(C#N)=C1CCN(C)CC1`: the growth was 79.9%.

In the case of `O=C1NC(=O)C(c2ccccc2)O1` (stereo not given), the growth was 93.3%.

Consider `COC1OC(COC(C)=O)C(OC(C)=O)C(OC(C)=O)C1OC(C)=O` (stereo not given), for which the growth is 95.5%.

Consider `C#CCSc1nnnn1-c1ccccc1`, for which the growth is 86.9%.

The subject of another experiment is RPMI-8226 leukemia. The experiment is described as above. The note with it: 10 µM unless noted.
Turning to `O=C(CCl)Oc1ccc([N+](=O)[O-])cc1`, the growth is 103%.

Consider `Clc1cccc(Cl)c1CSc1nc2ccccc2n2cccc12`, for which the growth is 96.1%.

Regarding `Cc1cccnc1NC1OC(=O)c2ccccc21` (stereo not given), the growth was 106%.

For the compound `COc1cc(OC)c(NC(=O)C(Sc2nc(C)cc(C)c2C#N)c2ccccc2)cc1Cl` (stereo not given), the growth is 119%.

`COc1ccc(/C=N/NC(=O)COCC(=O)N/N=C/c2ccc(OC)cc2)cc1`: the growth was 101%.

In the case of `CC(C)c1ccccc1NC(=O)N1CCC(C(C)C)CC1`, the growth was 105%.

As to `FC(F)(F)c1cc(NC2=NCCN=C(Nc3cc(C(F)(F)F)cc(C(F)(F)F)c3)SS2)cc(C(F)(F)F)c1`, the growth is 6.78% (active).

`CC(CCC#N)(CCC#N)C(=O)c1ccccc1`: the growth was 101%.

For `CCCCCCCCNC(=O)C(C)C`, the growth is 99.1%.

On to `CCCCCCCCCCCCCCCCCC(=O)NCCNC(=O)CCCCCCCCCCCCCCCCC`, for which the growth is 86.4%.

Take `C=CCC(OC(C)=O)c1ccc(C(C)C)cc1` (stereo not given): the growth was 108%.

Consider `CC(=O)c1cc(O)ccc1O`, for which the growth was 119%.

As for `CCCNS(=O)(=O)c1ccc(Cl)cc1`, the growth was 99.7%.

Regarding `S=c1nc(-c2ccccn2)c(-c2ccccn2)n[nH]1`, the growth is 112%.

Consider `CCOc1ccc(C(=O)NCC(C)C)cc1`, for which the growth is 105%.

Take `O=C(O)c1cccc(-n2ncc(Cl)c(Cl)c2=O)c1`: the growth was 93.8%.

On to `Cn1/c(=N\N=C\c2ccccc2OCCO)sc2ccccc21`, for which the growth is 81%.

Take `Clc1ccc(-c2noc(/C=C\c3ccccc3)n2)cc1`: the growth is 110%.

Take `CC(=O)Nc1ncc(S(=O)(=O)c2ccc([N+](=O)[O-])cc2)s1`: the growth was 100%.

With `CC(=O)NCNC(C)=O`, the growth is 97%.

As for `CCOC(=O)c1ccc(C(C)(C)C)cc1`, the growth is 104%.

For the compound `NC(=S)N/N=C/c1ccc(Cl)cc1`, the growth was 97.8%.

As for `Cc1ccc(NC(=O)c2ccccc2Cl)cc1`, the growth was 94.8%.

In the case of `C=CCC(OC(C)=O)c1ccc(OC)c(OC)c1` (stereo not given), the growth is 97.1%.

As for `Oc1ccc(N=Cc2ccc(OCc3ccccc3)cc2)cc1`, the growth was 96.7%.

As to `COc1nc(Nc2cccc(C(F)(F)F)c2)nc(OC)n1`, the growth was 94.7%.

With `C=C1SC(=Nc2c(C)cccc2C)N(c2nc(Cl)nc(Cl)n2)C12CCCCC2`, the growth was 99.8%.

Take `O=C(CCl)Nc1ccccc1SCc1cc(Cl)cc2c1OCOC2`: the growth is 94%.

`Cc1c(-c2ccc(C3CCCCC3)cc2)nc2ccc(F)cc2c1C(=O)O`: the growth was 56.1%.

As to `C[n+]1cc2cc3c(cc2c2ccccc21)OCO3`, the growth was 40.3%.

As for `CCCC(=O)CC(=O)c1ccccc1`, the growth was 103%.

Consider `O=C(O)Cc1ccc(Cl)cc1`, for which the growth is 99.1%.

On to `CC(C)(CC(=O)O)CC(=O)O`, for which the growth is 104%.

Take `CCOC(=O)C(C#N)=C1CCN(C)CC1`: the growth is 102%.

Turning to `O=C1NC(=O)C(c2ccccc2)O1` (stereo not given), the growth is 99.5%.

Take `COC1OC(COC(C)=O)C(OC(C)=O)C(OC(C)=O)C1OC(C)=O` (stereo not given): the growth is 96.4%.

For the compound `C#CCSc1nnnn1-c1ccccc1`, the growth is 72.4%.
